A3A deaminase: APOBEC3A ssDNA deaminase inhibitors, primary screen, selectivity assay for APOBEC3G inhibitor project, biochemical, FAM/TAMRA oligo cleavage fluorescence; recombinant A3A, FAM/TAMRA ssDNA deamination fluorescence; inhibition, % at 20 µM; AID 493011, 2011; actives 0.41% (n = 330,000);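 active means at least 40% inhibition at 20 µM here, with at most 30% in a related deaminase screen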;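 further: plate controls were A3A with DMSO for no effect and wells lacking A3A enzyme for full effect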
Target sequence (P31941 whole entry, looked up): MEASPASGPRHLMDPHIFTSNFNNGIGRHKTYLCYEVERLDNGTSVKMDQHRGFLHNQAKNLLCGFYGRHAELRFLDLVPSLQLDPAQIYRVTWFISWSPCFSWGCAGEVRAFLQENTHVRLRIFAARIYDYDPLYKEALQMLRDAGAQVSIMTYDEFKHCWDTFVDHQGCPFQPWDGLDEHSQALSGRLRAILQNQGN
PHOSPHO1 block: PubChem AID 1565 | recombinant PHOSPHO1, absorbance phosphatase assay | inhibition, % at 13.3 µM | actives 1.1% (n = 290,000); in the data active means inhibition above about 60%
ALR H2O2 inh: inhibitors of human ALR sulfhydryl oxidase, primary screen, biochemical, H2O2 detection, HRP-luminol luminescence, single point; FAD-linked sulfhydryl oxidase ALR (Homo sapiens), P55789; purified ALR, DTT oxidation; actives 3.8% (n = 290,000); inhibition, % (test concentration not listed);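 active means mean replicate inhibition above about 79%, with every replicate also reaching it, limit read from the data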
Target sequence (P55789 whole entry, looked up): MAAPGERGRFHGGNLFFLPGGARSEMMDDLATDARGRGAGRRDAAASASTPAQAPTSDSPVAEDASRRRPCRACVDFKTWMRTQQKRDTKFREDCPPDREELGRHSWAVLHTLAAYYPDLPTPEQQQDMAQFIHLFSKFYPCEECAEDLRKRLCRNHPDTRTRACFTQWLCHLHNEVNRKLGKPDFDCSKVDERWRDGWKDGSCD
APOBEC3G inh: APOBEC3G DNA deaminase inhibitors, primary screen, biochemical, fluorescence, single-stranded DNA substrate, uHTS | DNA dC->dU-editing enzyme APOBEC-3G (Homo sapiens), Q9HC16 | recombinant A3G, ssDNA deamination FAM/TAMRA fluorescence | inhibition, % at 20 µM | actives 0.28% (n = 330,000) | AID 493012, 2011;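 active means inhibition of at least 40% at 20 µM, with no more than 30% in the related APOBEC3A deaminase screen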;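 further: plate controls were DMSO wells with A3G for no effect and wells lacking A3G enzyme for full effect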
rCAG RNA binder: binders of r(CAG) RNA repeats, primary screen, biochemical, fluorescence. actives 1.3% (n = 370,000). inhibition, % at 3 µM. AID 651821, 2012. r(CAG) RNA repeat, TO-PRO-1 dye displacement fluorescence;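 active means inhibition above the plate cutoff, the mean of all test compounds on that plate plus 3 SD, cut at about 35% in these data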;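 further: 0% = DMSO alone and 100% = 100 µM mitoxantrone as full dye displacement; higher means more dye released from RNA so lower well fluorescence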
aDG glyco act: activators of alpha-DG glycosylation, primary screen, uHTS, Pro5-aDG cells, AlphaScreen; alpha-DG glycosylation AlphaScreen (IIH6); 0% Pro5, 100% B10-LARGE cell signal; activation, % at 10 µM; actives 0.22% (n = 360,000); AID 624168, 2012;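 active means activation of at least 8% versus controls, or a plate z-score of at least 8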;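 further: Pro5 are CHO cells carrying HIG-tagged alpha-DG that lacks glycosylation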
An asterisk follows results filed as active. The list is not random: actives were taken first. Their share in the collection is about 5.4%.

`Cc1ccc2c(c1)Oc1ccc([N+](=O)[O-])cc1C(=O)N2` gave A3A deaminase -1.1, PHOSPHO1 block -19.6, ALR H2O2 inh -6.3, APOBEC3G inh -8.3, rCAG RNA binder 7.2 and aDG glyco act 0.4.
Screening CCN(C(=O)CSc1nnc(-c2cccnc2)n1Cc1ccco1)c1ccccc1 returned rCAG RNA binder 2.7.
`O=C(c1ccccn1)N1CCCC(N2CCN(c3ccc(F)cc3)CC2)C1` (centres undefined) gave A3A deaminase -4.5, PHOSPHO1 block 22.2, ALR H2O2 inh 97.0*, APOBEC3G inh -5.8, rCAG RNA binder -5.0 and aDG glyco act -0.2.
COc1cccc2c(N/N=C/c3ccc(O)c(O)c3)cc(C)nc12 was read as A3A deaminase -3.6, PHOSPHO1 block -60.4, ALR H2O2 inh 98.7*, APOBEC3G inh -2.2, rCAG RNA binder 1.8 and aDG glyco act 0.2.
Screening O=C(O)c1ccc(CSc2nc3ccccc3o2)cc1 returned A3A deaminase -0.8, PHOSPHO1 block 20.2, ALR H2O2 inh 97.0*, APOBEC3G inh 12.1, rCAG RNA binder 4.7 and aDG glyco act 0.0.
Screening CCNc1nc(NCC)n2c(SCC(=O)Nc3ccccc3F)nnc2n1 returned A3A deaminase 0.3, APOBEC3G inh 14.8, rCAG RNA binder -1.8 and aDG glyco act 0.1.
COC(=O)C1C(=O)OC(C)(C)C1C(C)C(=O)c1ccc(C)cc1C (centres undefined) was read as A3A deaminase 0.3, PHOSPHO1 block 60.0*, ALR H2O2 inh -1.4, APOBEC3G inh -2.7, rCAG RNA binder -0.7 and aDG glyco act 0.2.
COc1cc(C(=O)NC2CCCCN(C)C2=O)cc(OC)c1OC (centres undefined) was read as rCAG RNA binder 1.4.
Cc1cc(N2C(=O)C(O)=C(C(=O)c3ccc(C)o3)C2c2ccc([N+](=O)[O-])cc2)no1 (centres undefined) was read as A3A deaminase -5.1, PHOSPHO1 block 45.3, ALR H2O2 inh 97.3*, APOBEC3G inh -4.9, rCAG RNA binder 15.2 and aDG glyco act -0.1.
Screening O=C(CC(SCCO)c1ccc2c(c1)OCO2)c1cccs1 (centres undefined) returned A3A deaminase 0.5, PHOSPHO1 block 82.7*, ALR H2O2 inh 34.0, APOBEC3G inh -4.4, rCAG RNA binder -3.6 and aDG glyco act 0.2.
For Cn1c(=O)c2ccccc2n(C)c1=O the results were rCAG RNA binder 0.2.
For O=C(CSc1nnc2n1CCCN2)c1ccc([N+](=O)[O-])cc1 the results were A3A deaminase -5.1, PHOSPHO1 block -16.7, ALR H2O2 inh 97.4*, APOBEC3G inh -9.1, rCAG RNA binder 7.5 and aDG glyco act -0.1.
Screening O=c1cc(-c2ccc(O)c(O)c2)oc2cc(O)c([C@@H]3O[C@H](CO)[C@@H](O)[C@H](O)[C@H]3O)c(O)c12 returned A3A deaminase -0.4, ALR H2O2 inh 98.6*, APOBEC3G inh -7.1, rCAG RNA binder -2.5 and aDG glyco act 0.2.
Screening O=[N+]([O-])c1ccc(N=Nc2c(Cl)cc(O)cc2Cl)cc1 returned PHOSPHO1 block 46.3, ALR H2O2 inh 56.6, rCAG RNA binder 33.5 and aDG glyco act -0.6.
COC1=C[C@H](C(=O)NCc2ccccc2)[C@H](C)[C@@H](c2ccccc2)CC1=O was read as rCAG RNA binder 2.2.
`c1ccc(Cc2cnc(N3CCN(Cc4ccc5c(c4)OCCO5)CC3)nc2)cc1` gave rCAG RNA binder 4.0.
Screening COc1cccc(Cn2cc(COC(=O)N3CCCC3)nn2)c1 returned rCAG RNA binder 1.2.
Screening CCCCS(=O)(=O)N1CCN(C(=O)C(=O)c2cccc(C(F)(F)F)c2)CC1 returned rCAG RNA binder 0.1.

High-throughput results (PubChem)
